Assay results reported in PubChem BioAssay (NCI).
Compounds without any hit were thinned out: in the full panel of roughly 79,000, 15% have a hit. Activity calls are given as the source filed them. No stated cut-off is given here; in the data, active means growth inhibition above about 70%; inactive means the rest.

Tests used:
[1] = NCI Yeast Anticancer Drug Screen. Data for the rad50 strain (AID 155);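 further: 0% = growth of vehicle-only cultures of the same strain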; settings: S. cerevisiae rad50 strain growth inhibition, hits give high values; at 50.0 µM unless noted
Procedure, shortened: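 Yeast carrying a defined DNA repair defect were exposed to test compounds, and growth was compared with vehicle-treated controls to give percent inhibition.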

[2] = NCI Yeast Anticancer Drug Screen. Data for the mec2-1 strain (AID 157); settings: S. cerevisiae mec2-1 strain, hits give high values; at 50.0 µM unless noted
Procedure, shortened: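 mec2-1 yeast strain, carrying an alteration in DNA damage repair or cell cycle control, was exposed to compounds; growth inhibition was measured relative to vehicle-treated controls.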

[3] = NCI Yeast Anticancer Drug Screen. Data for the sgs1 mgt1 strain (AID 161);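 further: 0% = growth of cultures given vehicle only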; settings: S. cerevisiae sgs1 mgt1 strain, hits give high values; at 50.0 µM unless noted
Procedure, shortened: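 Growth of a repair-deficient yeast mutant was monitored after compound treatment and expressed as inhibition relative to vehicle-treated cultures.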

[4] = NCI Yeast Anticancer Drug Screen. Data for the cln2 rad14 strain (AID 165);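 further: 0% = growth equal to vehicle treated cultures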; settings: S. cerevisiae cln2 rad14 strain, hits give high values; at 50.0 µM unless noted
Procedure, shortened: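 Yeast carrying cln2 and rad14 alterations (cell cycle control and DNA damage repair) were exposed to compounds. Growth inhibition was measured against vehicle-treated controls.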

[5] = NCI Yeast Anticancer Drug Screen. Data for the bub3 strain (AID 167); settings: S. cerevisiae bub3 mutant strain, hits give high values; at 50.0 µM unless noted
Procedure, shortened: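 Compounds were applied to a genetically altered yeast strain carrying a cell-cycle control defect. Growth inhibition was scored against vehicle-treated controls.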

[6] = NCI Yeast Anticancer Drug Screen. Data for the mlh1 rad18 strain (AID 175); settings: S. cerevisiae mlh1 rad18 strain growth inhibition, hits give high values; at 50.0 µM unless noted
Procedure, shortened: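 Growth inhibition of the yeast strain was measured after compound exposure and expressed relative to vehicle-treated controls. The strain carries defined defects in DNA damage repair.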

Measured: growth inhibition

CC(=O)Nc1ccn(C2OC(CO)C(O)C2O)c(=O)n1 (stereo not drawn)
inactive: [1] -3.6% | [2] 26.9% | [3] 0.05% | [4] 31.1% | [5] -11.6% | [6] 8.3%

O=C1CC2(C(=O)O)CC3CC2C(O1)C3I (stereo not drawn)
inactive: [1] 13.7% | [2] 10.6% | [3] 24.1% | [4] 13.1% | [5] 14.5% | [6] 21.2%

CCCCCCCS(=O)c1nc2ccccc2s1 (stereo not drawn)
inactive: [1] 37.2% | [2] 15.2% | [3] 60.9% | [4] 20.2% | [5] 42.8% | [6] 27.6%

COc1ccc(/C=C2\C(=O)Nc3ccccc32)cc1OC
inactive: [1] -3.4% | [2] 5.45% | [3] -9% | [4] -10.4% | [5] -1.95% | [6] -4.4%

CC1=C(c2ccccc2)C(c2ccccc2)=C(C)C1=NNc1ccc([N+](=O)[O-])cc1[N+](=O)[O-]
inactive: [1] 10.6% | [2] 11.8% | [3] 0.8% | [4] 16.4% | [5] -3.25% | [6] 1.4%

CCC(=O)C(C)=O
inactive: [1] 16.9% | [2] 3.9% | [3] 13.1% | [4] -4% | [5] 0.15% | [6] 11.7%

Cc1ccc(N(C)S(=O)(=O)c2ccccc2)cc1
inactive: [1] 11.4% | [2] -31.3% | [3] 15.4% | [4] 4.25% | [5] 22.6% | [6] 4.55%

Nc1nc2c(c(=O)[nH]1)N(C=O)C(CCNc1ccc(C(=O)NC(CCC(=O)O)C(=O)O)cc1)CN2 (stereo not drawn)
inactive: [1] 5.35% | [2] -12.2% | [3] 2.55% | [4] -12.6% | [5] 9% | [6] 3.25%

O=C(O)c1ccc(Nc2c3ccccc3nc3ccccc23)cc1
inactive: [1] 49% | [2] 11.6% | [3] 37.3% | [4] 17.2% | [5] 26.8% | [6] 24.6%

[O-][N+](=Nc1ccc2c(c1)Cc1ccccc1-2)c1ccc2c(c1)Cc1ccccc1-2
inactive: [1] 25.7% | [2] -20.2% | [3] 25.1% | [4] -19.1% | [5] 0.35% | [6] -7%

O=C(CCCl)Nc1ccc(C(=O)CCc2cccc(NC(=O)CCCl)c2)cc1
inactive: [1] 28.9% | [2] 2.65% | [3] 7.75% | [4] 22.5% | [5] -0.65% | [6] 6.3%

N#C/C(=C\c1ccc(Cl)cc1Cl)C(=O)N/N=C/c1ccc(Cl)cc1Cl
inactive: [1] 62.8% | [2] 37.8% | [3] 27.8% | [4] 58.2% | [6] 23.6%
active: [5] 98%

O=C1C=C(C2=CC(=O)c3cccc(O)c3C2=O)C(=O)c2c(O)cccc21
inactive: [1] -32.5% | [2] -13% | [3] -9.9% | [4] -46% | [5] -8.5% | [6] -4.7%

CC1(C)CC(=O)C(/C=N/C(=S)Nc2ccc(S(N)(=O)=O)cc2)=C(O)C1
inactive: [1] -41.5% | [2] -68.5% | [3] -23.8% | [4] -8.55% | [5] -16.6% | [6] -30.4%

Cc1cc(C)nc(NS(=O)(=O)c2ccc(Nc3c4ccccc4nc4c(C(=O)Nc5ccc(S(=O)(=O)Nc6cc(C)on6)cc5)ccc(Cl)c34)cc2)n1
inactive: [1] 32.9% | [2] 45.1% | [3] 23.1% | [4] 42.2% | [5] 18.9% | [6] 41.5%

O=C1c2cc(F)ccc2-c2c(F)ccc(F)c21
inactive: [1] 38.1% | [2] 8.7% | [3] 27.7% | [4] 11.1% | [5] 23.6% | [6] 23.5%

C[N+](C)=c1nc(N2CCOCC2)ss1
inactive: [1] 1.95% | [2] 0.65% | [3] 6.8% | [4] 8.95% | [5] -63.4% | [6] -16.9%

CCC1CSC(NS(=O)(=O)c2ccc(N)cc2)=N1 (stereo not drawn)
inactive: [1] -18.4% | [2] -3.5% | [3] -0.7% | [4] -39% | [5] 2.15% | [6] 1.3%
